Results filed as inconclusive are left out. Calls of active or inactive are those of the source. The calls were made as follows: active = hit-call score of the fitted dose curve at least 0.9, where 1 is the maximum; inconclusive = response in the unintended direction; inactive = score below 0.9.
Experiments:
[1] = STM_H9_NormalizedViability: Cytotoxicity Assessment at 120 hours in the Stemina devTOX quickPredict H9 human embryonic stem cell (hESC)-based Assay (AID 2283784)
Method in brief: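 Viability endpoint: background-corrected CellTiter-Fluor RFU expressed relative to the 0.1% DMSO mean on each plate. Undifferentiated H9 cells were treated with daily re-dosing and media change, and loss of signal was fitted.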

AR (gene 367) [2] = biological target: AR (gene 367) (UniProt P10275); experiment: ACEA_AR_agonist_80hr: ACEA Biosciences xCELLigence Real-Time Cell Analysis on Androgen Receptor Agonism for Proliferation (AID 2283783);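 also: hits increase impedance growth signal above DMSO baseline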
Method in brief: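 Impedance (RT-CES) growth signal at 80 h post-dose; 22Rv1 cells, 8-pt 1:4 series, top 100 uM final, DMSO ≤0.5%; duplicate plates; gain-of-signal fit relative to DMSO baseline.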

AR (gene 367) [3] = biological target: AR (gene 367) (UniProt P10275); experiment: ACEA_AR_antagonist_80hr: ACEA Biosciences xCELLigence Real-Time Cell Analysis on Androgen Receptor Antagonism for Proliferation (AID 2283787);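 also: 22Rv1 human prostate cancer cells with growth followed by electrical impedance; hits lower the impedance growth signal relative to DMSO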
Method in brief: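 Measures real-time proliferation of 22Rv1 prostate cancer cells by electrode impedance at 80 hours after dosing. Test articles ran at eight concentrations (1:4 steps, top 100 uM final) in biological duplicate.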

[4] = ATG_M_06_XSP1: Attagene TRANS-FACTORIAL Multi-Species (XSP1) HepG2 Assay for M06 Transcription Factor (Internal Marker) (AID 2283790)
Method in brief: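 This background-control readout tracks M06 reporter mRNA, measured by RT-PCR and capillary electrophoresis. HepG2 cells transiently carrying the GAL4-UAS reporter panel were dosed for 24 h with 3 nM 6-alpha-fluorotestosterone added for partial AR stimulation; increases were scored relative to DMSO.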

[5] = ATG_M_61_XSP1: Attagene TRANS-FACTORIAL Multi-Species (XSP1) HepG2 Assay for M61 Transcription Factor (Internal Marker) (AID 2283797)
Method in brief: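 Background-control readout: reporter transcripts measured by RT-PCR and capillary electrophoresis 24 h after dosing transiently transfected HepG2 multi-reporter cells, with 3 nM 6-alpha-fluorotestosterone present. Fitted in the positive direction relative to DMSO.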

[6] = ATG_M_32_XSP1: Attagene TRANS-FACTORIAL Multi-Species (XSP1) HepG2 Assay for M32 Transcription Factor (Internal Marker) (AID 2283799)
Method in brief: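 Reporter transcripts from the M32 internal-control unit measured by RT-PCR, FAM labelling, HpaI digestion and capillary electrophoresis after 24 h compound exposure of transfected HepG2, 3 nM 6-alpha-fluorotestosterone included; DMSO baseline, positive-direction fit.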

[7] = biological target: Peroxisome proliferator-activated receptor gamma (Homo sapiens) (UniProt P37231); experiment: ATG_hPPARg_XSP1: Attagene TRANS-FACTORIAL Multi-Species (XSP1) HepG2 Assay for human Peroxisome Proliferator-activated Receptor gamma (PPARg) (AID 2283800)
Method in brief: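 Reporter mRNA induction, measured by RT-PCR with capillary electrophoresis 24 h after dosing, scored as gain over DMSO. Transfected HepG2 cells express exogenous NR-Gal4 chimeras driving GAL4-UAS reporters; medium includes 3 nM 6-alpha-fluorotestosterone.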

[8] = biological target: mouse Peroxisome Proliferator-activated Receptor gamma (PPARg), Pparg (gene 19016) (UniProt P37238); experiment: ATG_mPPARg_XSP1: Attagene TRANS-FACTORIAL Multi-Species (XSP1) HepG2 Assay for mouse Peroxisome Proliferator-activated Receptor gamma (PPARg) (AID 2283802)
Method in brief: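 Readout is reporter mRNA induction, measured by RT-PCR with 6-FAM labelling, HpaI digestion and capillary electrophoresis, 24 h post-dose relative to DMSO. Transient multi-reporter transfection of human HepG2 with mouse PPARg–GAL4 fusion; 3 nM 6-alpha-fluorotestosterone included.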

[9] = biological target: frog Thyroid hormone Receptor alpha (TRa), thra-a (gene 397942) (UniProt P15204); experiment: ATG_frTRa_XSP1: Attagene TRANS-FACTORIAL Multi-Species (XSP1) HepG2 Assay for frog Thyroid hormone Receptor alpha (TRa) (AID 2283804)
Method in brief: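 Reporter transcript induction, measured by RT-PCR with 6-FAM labelling and capillary electrophoresis, 24 hr after dosing transiently transfected HepG2 cells expressing a frog TRa-GAL4 fusion; medium contained 3 nM 6-alpha-fluorotestosterone; increase over DMSO scored.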

[10] = biological target: human Thyroid hormone Receptor alpha (TRa), THRA (gene 7067) (UniProt P10827); experiment: ATG_hTRa_XSP1: Attagene TRANS-FACTORIAL Multi-Species (XSP1) HepG2 Assay for human Thyroid hormone Receptor alpha (TRa) (AID 2283805)
Method in brief: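 Reporter transcripts from the human TRa-Gal4 TRANS unit quantified by RT-PCR, fluorescent labeling and capillary electrophoresis after 24 hours of chemical exposure in transfected HepG2 cells; medium contains 3 nM 6-alpha-fluorotestosterone. Positive direction fit against DMSO.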

[11] = system: turtle Thyroid Hormone Receptor, alpha (TRa), gene 101949057; experiment: ATG_trTRa_XSP1: Attagene TRANS-FACTORIAL Multi-Species (XSP1) HepG2 Assay for turtle Thyroid Hormone Receptor, alpha (TRa) (AID 2283806)
Method in brief: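 After 24 h chemical exposure, reporter transcripts were measured by RT-PCR with fluorescent primer extension, HpaI digestion and capillary electrophoresis. Cells were transiently transfected HepG2 expressing exogenous NR-Gal4 chimeras; medium contained 3 nM 6-alpha-fluorotestosterone; fitted upward relative to DMSO.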

[12] = biological target: zebrafish Thyroid Hormone Receptor alpha (TRa), thraa (gene 30670) (UniProt Q98867); experiment: ATG_zfTRa_XSP1: Attagene TRANS-FACTORIAL Multi-Species (XSP1) HepG2 Assay for zebrafish Thyroid Hormone Receptor alpha (TRa) (AID 2283807)
Method in brief: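 Reporter transcripts driven by a chimeric zebrafish TRa–Gal4 protein were measured by RT-PCR with fluorescent labelling and capillary electrophoresis. These came from transiently transfected HepG2 cells after 24 h chemical exposure, with 3 nM 6-alpha-fluorotestosterone added; baseline was DMSO.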

[13] = biological target: human Thyroid hormone Receptor beta (TRb), THRB (gene 7068) (UniProt P10828); experiment: ATG_hTRb_XSP1: Attagene TRANS-FACTORIAL Multi-Species (XSP1) HepG2 Assay for human Thyroid hormone Receptor beta (TRb) (AID 2283808)
Method in brief: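 Readout is reporter mRNA induction measured by RT-PCR, fluorescent labelling and capillary electrophoresis, fitted upward relative to DMSO. Transiently transfected human HepG2 cells expressing NR-Gal4 chimeras were dosed for 24 h, medium containing 3 nM 6-alpha-fluorotestosterone.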

[14] = biological target: chicken Estrogen Receptor (ESR1), ESR1 (gene 396099) (UniProt P06212); experiment: ATG_chERa_XSP1: Attagene TRANS-FACTORIAL Multi-Species (XSP1) HepG2 Assay for chicken Estrogen Receptor (ESR1) (AID 2283779)
Method in brief: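 Read-out: fluorescent reporter mRNA fragments resolved by capillary electrophoresis after RT-PCR and HpaI digestion. Transfected HepG2 cells carried chimeric NR-Gal4 constructs, were dosed 24 h with 3 nM 6-alpha-fluorotestosterone added, and activity was fitted upward relative to DMSO.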

[15] = biological target: Estrogen receptor (Homo sapiens) (UniProt P03372); experiment: ATG_hERa_XSP1: Attagene TRANS-FACTORIAL Multi-Species (XSP1) HepG2 Assay for human Estrogen Receptor (ESR1) (AID 2283780)
Method in brief: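 Reporter transcripts from multiplexed GAL4-UAS units driven by NR-Gal4 chimeras in transiently transfected HepG2 were measured by RT-PCR with capillary electrophoresis 24 h post-dose, with 3 nM 6-alpha-fluorotestosterone present; gain-of-signal relative to DMSO.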

[16] = biological target: Estrogen receptor beta (Homo sapiens) (UniProt Q92731); experiment: ATG_hERb_XSP1: Attagene TRANS-FACTORIAL Multi-Species (XSP1) HepG2 Assay for human Estrogen Receptor (ESR2) (AID 2283788)
Method in brief: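 Transient MRTU transfection of HepG2; ERβ–GAL4 TRANS format; 24 h dosing; 3 nM 6α-fluorotestosterone co-added; RNA → RT-PCR → 6-FAM primer extension → CE; activity vs DMSO.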

[17] = system: zebrafish Peroxisome Proliferator-activated Receptor gamma (PPARg), gene 557037; experiment: ATG_zfPPARg_XSP1: Attagene TRANS-FACTORIAL Multi-Species (XSP1) HepG2 Assay for zebrafish Peroxisome Proliferator-activated Receptor gamma (PPARg) (AID 2283801)
Method in brief: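 Trans-activation readout of chimeric zebrafish PPARg–GAL4 in transiently transfected human HepG2 cells, 24 h chemical exposure (medium includes 3 nM 6-alpha-fluorotestosterone). Reporter transcripts measured by RT-PCR and capillary electrophoresis, fitted as gain over DMSO.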

[18] = biological target: Nuclear receptor subfamily 1 group I member 2 (Mus musculus) (UniProt O54915); experiment: ATG_mPXR_XSP1: Attagene TRANS-FACTORIAL Multi-Species (XSP1) HepG2 Assay for mouse Pregnane X Receptor (PXR) (AID 2283803)
Method in brief: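 Transiently transfected HepG2 cells expressing a receptor-Gal4 chimera drive a GAL4-UAS reporter; 3 nM 6-alpha-fluorotestosterone included. Reporter mRNA read 24 h post-dose by RT-PCR and capillary electrophoresis; gain of signal relative to DMSO.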

[19] = system: turtle Estrogen Receptor (ESR1), gene 101933533; experiment: ATG_trERa_XSP1: Attagene TRANS-FACTORIAL Multi-Species (XSP1) HepG2 Assay for turtle Estrogen Receptor (ESR1) (AID 2283781)
Method in brief: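 Transfect HepG2 with reporter units → dose chemical 24 h (medium has 3 nM 6-alpha-fluorotestosterone) → isolate RNA, RT-PCR → FAM primer extension, HpaI digest → capillary electrophoresis; gain of signal vs DMSO.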

[20] = biological target: GAL4 Transcription Factor (Internal Marker), GAL4 (gene 855828) (UniProt P04386); experiment: ATG_GAL4_XSP1: Attagene TRANS-FACTORIAL Multi-Species (XSP1) HepG2 Assay for GAL4 Transcription Factor (Internal Marker) (AID 2283789)
Method in brief: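 This background-control endpoint measures GAL4-driven reporter mRNA via RT-PCR and capillary electrophoresis of labelled fragments. Transiently transfected HepG2 cells were treated 24 h, with 3 nM 6-alpha-fluorotestosterone included, and gain-of-signal was fitted against DMSO.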

frog Thyroid hormone Receptor alpha (TRa), thra-a (gene 397942), sequence (P15204 whole entry, looked up, the tested form may be a part): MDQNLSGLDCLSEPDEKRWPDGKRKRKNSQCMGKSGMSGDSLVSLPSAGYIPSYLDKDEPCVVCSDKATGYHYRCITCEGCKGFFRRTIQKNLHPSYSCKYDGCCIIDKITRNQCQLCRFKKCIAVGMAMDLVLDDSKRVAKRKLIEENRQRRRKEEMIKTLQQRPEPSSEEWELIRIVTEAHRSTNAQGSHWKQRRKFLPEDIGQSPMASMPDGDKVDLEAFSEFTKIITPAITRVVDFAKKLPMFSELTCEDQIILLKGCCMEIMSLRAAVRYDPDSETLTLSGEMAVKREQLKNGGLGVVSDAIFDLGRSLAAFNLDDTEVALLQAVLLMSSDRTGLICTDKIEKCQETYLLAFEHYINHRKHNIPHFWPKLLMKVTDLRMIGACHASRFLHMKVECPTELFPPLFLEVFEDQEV
AR (gene 367), sequence (P10275 whole entry, looked up): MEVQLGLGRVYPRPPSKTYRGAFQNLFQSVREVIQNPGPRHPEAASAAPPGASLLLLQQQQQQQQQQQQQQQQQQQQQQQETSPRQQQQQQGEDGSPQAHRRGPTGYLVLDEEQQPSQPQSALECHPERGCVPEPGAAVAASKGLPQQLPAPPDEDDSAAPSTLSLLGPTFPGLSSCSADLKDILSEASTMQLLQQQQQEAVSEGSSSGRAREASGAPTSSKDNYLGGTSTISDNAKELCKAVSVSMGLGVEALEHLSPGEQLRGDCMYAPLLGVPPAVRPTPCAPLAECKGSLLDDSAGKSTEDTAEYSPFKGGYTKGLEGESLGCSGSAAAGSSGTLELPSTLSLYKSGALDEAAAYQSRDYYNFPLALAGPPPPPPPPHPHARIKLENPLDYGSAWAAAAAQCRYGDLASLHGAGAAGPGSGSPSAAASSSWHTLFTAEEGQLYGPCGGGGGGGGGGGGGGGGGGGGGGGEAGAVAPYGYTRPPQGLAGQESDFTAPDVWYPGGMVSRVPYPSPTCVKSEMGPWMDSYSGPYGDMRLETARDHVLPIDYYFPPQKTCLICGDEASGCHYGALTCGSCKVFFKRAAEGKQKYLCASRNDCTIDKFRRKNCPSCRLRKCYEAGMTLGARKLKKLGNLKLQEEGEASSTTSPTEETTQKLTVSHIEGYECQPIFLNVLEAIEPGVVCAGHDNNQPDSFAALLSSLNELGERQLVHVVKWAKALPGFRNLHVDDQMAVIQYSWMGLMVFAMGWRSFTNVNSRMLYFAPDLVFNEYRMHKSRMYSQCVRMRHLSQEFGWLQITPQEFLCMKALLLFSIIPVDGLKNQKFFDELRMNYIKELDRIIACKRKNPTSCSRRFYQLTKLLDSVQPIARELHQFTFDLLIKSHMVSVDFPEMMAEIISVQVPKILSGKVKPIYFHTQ
human Thyroid hormone Receptor alpha (TRa), THRA (gene 7067), sequence (P10827 whole entry, looked up, the tested form may be a part): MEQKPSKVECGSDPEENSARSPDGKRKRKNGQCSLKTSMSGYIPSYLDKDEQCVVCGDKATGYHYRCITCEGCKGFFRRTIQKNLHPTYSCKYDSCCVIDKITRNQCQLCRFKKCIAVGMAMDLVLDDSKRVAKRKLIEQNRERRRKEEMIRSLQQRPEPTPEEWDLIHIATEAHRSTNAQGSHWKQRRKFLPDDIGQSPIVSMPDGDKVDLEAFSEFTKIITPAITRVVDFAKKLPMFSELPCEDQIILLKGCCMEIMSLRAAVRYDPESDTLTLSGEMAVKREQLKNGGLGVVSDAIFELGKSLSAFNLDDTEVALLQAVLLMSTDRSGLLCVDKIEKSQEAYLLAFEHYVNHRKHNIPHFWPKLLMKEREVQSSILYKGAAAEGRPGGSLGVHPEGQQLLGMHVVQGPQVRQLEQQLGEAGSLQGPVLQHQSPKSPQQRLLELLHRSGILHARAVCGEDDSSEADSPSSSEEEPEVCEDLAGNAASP
human Thyroid hormone Receptor beta (TRb), THRB (gene 7068), sequence (P10828 whole entry, looked up, the tested form may be a part): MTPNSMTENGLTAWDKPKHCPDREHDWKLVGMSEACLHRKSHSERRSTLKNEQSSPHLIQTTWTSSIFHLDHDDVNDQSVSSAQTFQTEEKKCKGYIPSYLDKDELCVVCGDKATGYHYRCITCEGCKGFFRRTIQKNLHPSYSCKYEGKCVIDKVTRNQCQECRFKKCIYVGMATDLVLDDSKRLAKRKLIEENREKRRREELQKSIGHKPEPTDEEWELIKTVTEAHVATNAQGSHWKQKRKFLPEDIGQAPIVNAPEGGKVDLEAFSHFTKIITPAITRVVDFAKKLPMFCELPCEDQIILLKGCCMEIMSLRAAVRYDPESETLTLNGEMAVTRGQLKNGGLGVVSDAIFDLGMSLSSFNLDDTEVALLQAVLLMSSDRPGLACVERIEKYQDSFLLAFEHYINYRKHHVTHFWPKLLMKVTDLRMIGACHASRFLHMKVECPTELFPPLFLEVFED
Peroxisome proliferator-activated receptor gamma (Homo sapiens), sequence (P37231 whole entry, looked up, the tested form may be a part): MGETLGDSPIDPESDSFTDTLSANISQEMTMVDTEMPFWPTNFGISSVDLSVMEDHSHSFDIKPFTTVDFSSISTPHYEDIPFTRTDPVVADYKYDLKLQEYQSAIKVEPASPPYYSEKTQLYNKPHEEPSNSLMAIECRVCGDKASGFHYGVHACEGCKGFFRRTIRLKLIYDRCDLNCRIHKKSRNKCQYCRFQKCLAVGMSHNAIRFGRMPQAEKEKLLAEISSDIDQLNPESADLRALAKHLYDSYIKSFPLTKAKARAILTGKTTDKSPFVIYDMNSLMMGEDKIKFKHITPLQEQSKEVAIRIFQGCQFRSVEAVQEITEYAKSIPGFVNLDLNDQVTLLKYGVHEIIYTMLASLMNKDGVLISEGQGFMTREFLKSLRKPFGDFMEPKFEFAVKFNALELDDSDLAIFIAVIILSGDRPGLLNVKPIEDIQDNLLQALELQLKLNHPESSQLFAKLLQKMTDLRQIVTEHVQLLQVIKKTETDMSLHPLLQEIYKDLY
mouse Peroxisome Proliferator-activated Receptor gamma (PPARg), Pparg (gene 19016), sequence (P37238 whole entry, looked up, the tested form may be a part): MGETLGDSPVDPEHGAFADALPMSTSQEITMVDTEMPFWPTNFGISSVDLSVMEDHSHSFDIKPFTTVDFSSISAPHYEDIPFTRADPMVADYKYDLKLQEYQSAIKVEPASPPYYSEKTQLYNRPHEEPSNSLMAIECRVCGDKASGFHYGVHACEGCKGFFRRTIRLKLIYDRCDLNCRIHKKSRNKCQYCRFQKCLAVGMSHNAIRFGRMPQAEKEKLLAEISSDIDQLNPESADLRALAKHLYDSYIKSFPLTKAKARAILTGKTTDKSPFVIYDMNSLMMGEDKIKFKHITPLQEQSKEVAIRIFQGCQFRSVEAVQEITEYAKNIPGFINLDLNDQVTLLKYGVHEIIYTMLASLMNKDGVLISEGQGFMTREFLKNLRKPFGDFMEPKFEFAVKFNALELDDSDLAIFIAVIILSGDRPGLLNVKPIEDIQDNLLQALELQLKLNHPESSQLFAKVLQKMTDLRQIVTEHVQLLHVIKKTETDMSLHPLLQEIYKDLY
zebrafish Thyroid Hormone Receptor alpha (TRa), thraa (gene 30670), sequence (Q98867 whole entry, looked up, the tested form may be a part): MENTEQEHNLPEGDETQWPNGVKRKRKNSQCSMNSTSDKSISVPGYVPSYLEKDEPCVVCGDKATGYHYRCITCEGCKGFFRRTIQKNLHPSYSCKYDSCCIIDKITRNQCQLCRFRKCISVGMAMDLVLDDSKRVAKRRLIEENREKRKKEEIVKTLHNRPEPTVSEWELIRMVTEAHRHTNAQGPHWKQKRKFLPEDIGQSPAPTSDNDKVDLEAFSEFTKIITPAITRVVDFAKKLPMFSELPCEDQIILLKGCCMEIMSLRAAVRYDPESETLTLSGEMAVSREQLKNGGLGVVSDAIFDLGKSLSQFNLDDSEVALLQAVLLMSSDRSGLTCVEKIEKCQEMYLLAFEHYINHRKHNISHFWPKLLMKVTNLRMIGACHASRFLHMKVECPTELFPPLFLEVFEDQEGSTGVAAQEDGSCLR
chicken Estrogen Receptor (ESR1), ESR1 (gene 396099), sequence (P06212 whole entry, looked up, the tested form may be a part): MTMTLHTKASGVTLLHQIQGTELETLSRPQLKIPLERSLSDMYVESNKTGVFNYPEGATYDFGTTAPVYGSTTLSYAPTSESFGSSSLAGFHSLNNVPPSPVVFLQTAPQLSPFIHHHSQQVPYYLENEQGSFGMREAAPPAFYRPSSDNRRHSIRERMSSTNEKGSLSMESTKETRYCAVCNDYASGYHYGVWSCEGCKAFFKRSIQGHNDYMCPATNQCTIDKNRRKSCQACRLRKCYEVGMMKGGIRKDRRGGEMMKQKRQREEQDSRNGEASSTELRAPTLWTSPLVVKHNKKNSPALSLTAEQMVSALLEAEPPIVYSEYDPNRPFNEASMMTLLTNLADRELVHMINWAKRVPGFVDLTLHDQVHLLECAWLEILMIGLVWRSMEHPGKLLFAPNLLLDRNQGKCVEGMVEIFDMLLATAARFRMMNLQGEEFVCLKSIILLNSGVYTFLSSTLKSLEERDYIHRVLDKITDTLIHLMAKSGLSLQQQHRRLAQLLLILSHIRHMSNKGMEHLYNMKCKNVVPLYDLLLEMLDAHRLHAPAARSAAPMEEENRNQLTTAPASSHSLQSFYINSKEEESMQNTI
Estrogen receptor (Homo sapiens), sequence (P03372 whole entry, looked up, the tested form may be a part): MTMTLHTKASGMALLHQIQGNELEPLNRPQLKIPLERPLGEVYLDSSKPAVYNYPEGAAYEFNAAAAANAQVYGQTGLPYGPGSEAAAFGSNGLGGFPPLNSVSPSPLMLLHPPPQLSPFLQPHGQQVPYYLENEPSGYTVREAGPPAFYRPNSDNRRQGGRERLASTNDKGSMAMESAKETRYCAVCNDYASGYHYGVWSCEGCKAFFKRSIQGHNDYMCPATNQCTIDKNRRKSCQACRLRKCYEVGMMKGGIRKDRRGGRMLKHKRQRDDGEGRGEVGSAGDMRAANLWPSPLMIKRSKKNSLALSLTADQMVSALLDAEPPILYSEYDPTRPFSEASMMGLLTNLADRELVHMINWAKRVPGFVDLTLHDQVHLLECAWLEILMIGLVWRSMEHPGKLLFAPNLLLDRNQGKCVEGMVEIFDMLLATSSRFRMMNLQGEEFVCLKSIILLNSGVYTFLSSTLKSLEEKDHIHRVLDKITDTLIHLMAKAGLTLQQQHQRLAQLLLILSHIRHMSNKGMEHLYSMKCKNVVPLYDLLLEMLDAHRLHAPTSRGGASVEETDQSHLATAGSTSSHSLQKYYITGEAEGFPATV

CCCC(CCC)C(=O)O
AC50 [1]: 340 µM (active)

Cn1cc[nH]c1=S
outcome [1]: inactive

COS(C)(=O)=O
AC50 [1]: 70.5 µM (active)

Cc1ncc([C@@H](CCCCCCc2ccc3c(n2)NCCC3)CC(=O)O)cn1
outcome [1]: inactive

CCN(CC)C(=S)SSC(=S)N(CC)CC
outcome (AR (gene 367) [2]): inactive
AC50 [1]: 0.309 µM (active)
AC50 (AR (gene 367) [3]): 25.6 µM (active)
outcome [4]: inactive
outcome [5]: inactive
outcome [6]: inactive
outcome [7]: inactive
outcome [8]: inactive
outcome [9]: inactive
outcome [10]: inactive
outcome [11]: inactive
outcome [12]: inactive
outcome [13]: inactive

O=S1(=O)CCCO1
outcome [1]: inactive

CCc1cccc(CC)c1N
outcome (AR (gene 367) [2]): inactive
AC50 (AR (gene 367) [3]): 7.11 µM (active)

COc1cc2c(c(OC)c1OC)-c1ccc(OC)c(=O)cc1[C@@H](NC(C)=O)CC2
outcome (AR (gene 367) [2]): inactive
AC50 [1]: 0.0165 µM (active)
AC50 (AR (gene 367) [3]): 0.00409 µM (active)

O=c1[nH]cnc2c1ncn2[C@H]1CC[C@@H](CO)O1
outcome [1]: inactive

Nc1ccn([C@@H]2O[C@H](CO)[C@@H](O)[C@@H]2O)c(=O)n1
AC50 [1]: 0.27 µM (active)

OCc1ccccc1
outcome (AR (gene 367) [3]): inactive

CC(C)C(=O)Nc1ccc([N+](=O)[O-])c(C(F)(F)F)c1
outcome [14]: inactive
outcome [15]: inactive
AC50 [1]: 65.6 µM (active)
outcome [16]: inactive
outcome [4]: inactive
outcome [5]: inactive
AC50 [7]: 21.9 µM (active)
outcome [17]: inactive
AC50 [8]: 27.1 µM (active)
AC50 [18]: 27.4 µM (active)
AC50 [9]: 63.9 µM (active)
AC50 [10]: 29 µM (active)
AC50 [11]: 22.7 µM (active)
AC50 [12]: 18.3 µM (active)
AC50 [13]: 100 µM (active)

CCCCCCOC(=O)CC(CC(=O)OCCCCCC)(OC(=O)CCC)C(=O)OCCCCCC
outcome (AR (gene 367) [2]): inactive
outcome (AR (gene 367) [3]): inactive

CCCCC(CC)C(=O)OCCOCCOCCOC(=O)C(CC)CCCC (stereo not given)
outcome (AR (gene 367) [2]): inactive
AC50 (AR (gene 367) [3]): 65.8 µM (active)

C=CCc1cc(S(=O)(=O)c2ccc(O)c(CC=C)c2)ccc1O
AC50 [14]: 1.19 µM (active)
AC50 [15]: 1.36 µM (active)
AC50 [19]: 1 µM (active)
AC50 (AR (gene 367) [3]): 26.2 µM (active)
outcome [16]: inactive
outcome [20]: inactive
outcome [4]: inactive
outcome [5]: inactive
outcome [6]: inactive
AC50 [7]: 4.14 µM (active)
outcome [17]: inactive
AC50 [8]: 3.63 µM (active)
outcome [9]: inactive
outcome [10]: inactive
AC50 [11]: 100 µM (active)
outcome [13]: inactive

Cc1nc(-c2ccccn2)ncc1C(=O)Nn1cc(C)c2cc(F)ccc21
AC50 (AR (gene 367) [2]): 0.000427 µM (active)
outcome [1]: inactive

NC(=O)N1c2ccccc2C=Cc2ccccc21
outcome [1]: inactive

O=C1CN(N=Cc2ccc([N+](=O)[O-])o2)C(=O)N1
AC50 [1]: 3.4 µM (active)

CC[C@H](C)C(=O)O[C@H]1C[C@H](O)C=C2C=C[C@H](C)[C@H](CC[C@@H](O)C[C@@H](O)CC(=O)O)[C@H]21
outcome [1]: inactive

OCCOCCOCCO
outcome (AR (gene 367) [2]): inactive
outcome (AR (gene 367) [3]): inactive

CCCCCCCCCC
outcome [1]: inactive

COCc1nnc(-c2ccc[n+]([O-])c2)n1-c1c(Cl)c(Cl)cc2[nH]c(=O)c(=O)[nH]c12
outcome (AR (gene 367) [3]): inactive

CCCCCCCCCCCCCCCCOS(=O)(=O)O
outcome (AR (gene 367) [2]): inactive
AC50 (AR (gene 367) [3]): 46.2 µM (active)

COc1cc(C(C)C)c2c(c1)S(=O)(=O)N(COc1cc(=O)n3cccc(OCCN4CCCCC4)c3n1)C2=O
outcome (AR (gene 367) [2]): inactive
AC50 (AR (gene 367) [3]): 18 µM (active)

CCCCOC(=O)c1ccccc1
outcome (AR (gene 367) [2]): inactive
